Inconclusive results are not listed. Calls of active or inactive are those of the source. The call rests on the fitted dose curve; in most records, active means well fitted cell-killing curve with a large enough effect in the repeat runs; inconclusive means weak or mixed curves, or effect the other way; inactive means no such curve, though single readings can be large or run the other way.
Assay: qHTS assay to identify small molecule antagonists of the peroxisome proliferator-activated receptor gamma (PPARg) signaling pathway - cell viability counter screen (AID 743194); further: nearly all actives have a fitted effect of over 55% in size
Settings: PPARg-bla HEK293H viability, CellTiter-Glo luminescence, 17 h, co-treated with 50 nM rosiglitazone; series mostly up to 62.6 µM; activity change, negative = cytotoxicity: at the top concentration
Description: U.S. Tox21 Program National Center for Advancing Translational Sciences [NCATS] NIH Chemical Genomics Center [NCGC] U.S. Environmental Protection Agency [EPA] National Institutes of Environmental Health Sciences [NIEHS] National Toxicology Program [NTP] U.S. Food and Drug Administration [FDA] Tox21 Assay Overview: The peroxisome proliferator-activated receptors (PPARs) are lipid-activated transcription factors of the nuclear receptor superfamily with three distinct subtypes namely PPAR alpha, PPAR delta (also called PPAR beta) and PPAR gamma (PPARg). All these subtypes heterodimerize with Retinoid X receptor (RXR) and these heterodimers regulate transcription of various genes. PPAR-gamma receptor (glitazone receptor) is involved in the regulation of glucose and lipid metabolism. To identify the compounds that activate PPAR-gamma signaling, GeneBLAzer PPAR gamma UAS-bla HEK293H cell line (Invitrogen, Carlsbad, CA, USA) containing a beta-lactamase reporter gene under the control of an Upstream Activator Sequence (UAS) was used to screen the Tox21 compound library. The cytotoxicity of the Tox21 compound library against the PPARg-bla cell line was tested in parallel by measuring the cell viability using CellTiter-Glo assay in the same wells.
Tox21 Assay Protocol Summary: PPARg-bla cells were dispensed at 3000 cells/5uL/well in 1536-well black wall/clear bottom plates using a Multidrop Combi (Thermo Fisher Scientific, Waltham, MA) dispenser. After the assay plates were incubated at 37 C and 5% CO2 for 5 h, 23 nL of compounds dissolved in DMSO, positive controls or DMSO only was transferred to the assay plate by a Pintool station (Kalypsys, San Diego, CA), followed by addition of 1ul Rosiglitazone (50 nM, final concentration in the wells). The assay plates were incubated at 37 C for 17 h, and then 1 uL of LiveBLAzerTM B/G FRET substrate was added using a Bioraptr Flying Reagent Dispenser (FRD) workstation (Beckman Coulter, Indianapolis, IN, USA). The assay plates were incubated at room temperature for 1 h and fluorescence intensity was measured by an Envision plate reader (PerkinElmer, Shelton, CT). For cell viability readout that measures cytotoxicity, 4 ul/well of CellTiter-Glo reagent was added into the assay plates using a Flying Reagent Dispenser. After 30 min incubation at room temperature, the luminescence intensity in the plates was measured using a ViewLux plate reader (PerkinElmer).
On the % scale 0 is the no-effect control and ±100 the full control effect.

| SMILES | activity change, negative = cytotoxicity |
| --- | --- |
| Cc1nc2ccc(CN(C)c3ccc(C(=O)N[C@@H](CCC(=O)O)C(=O)O)s3)cc2c(=O)[nH]1 | 1.96% (inactive) |
| C=CC(C)(CCC=C(C)C)OC(=O)CC (stereo not given) | 17.4% (inactive) |
| C=COCC1CCC(COC=C)CC1 (stereo not given) | -5.71% (inactive) |
| CCCCc1ccc2c(n1)[C@@H](c1ccc(OC)cc1C[C@H](C)C(=O)O)[C@H](C(=O)O)[C@H]2c1ccc2c(c1)OCO2 | -5.56% (inactive) |
| C[C@H]1C[C@H]2[C@@H]3CCC4=CC(=O)C=C[C@]4(C)[C@H]3C(=O)C[C@]2(C)[C@@]1(O)C(=O)CO | -8.41% (inactive) |
| CCC(C)(CN(C)C)OC(=O)c1ccccc1 (stereo not given) | 15.1% (inactive) |
| CCOC(=O)C1=NOC(c2ccccc2)(c2ccccc2)C1 | 1.6% (inactive) |
| COC(=O)C1=C(C)NC(C)=C(C(=O)OC(C)C)C1c1cccc2nonc12 (stereo not given) | 4.26% (inactive) |
| CC(C(=O)O)c1cccc(Oc2ccccc2)c1 (stereo not given) | -10.8% (inactive) |
| CC(C)(N)C#N | -14.6% [at 81.1 µM] (inactive) |
| CCCCN(CCC(=O)OCC)C(C)=O | 15.4% (inactive) |
| O=S(=O)(O)c1cccc2c(S(=O)(=O)O)cccc12 | -1.15% (inactive) |
| CC1=CC(=O)[C@H]2C[C@@H]1C2(C)C | -9.87% (inactive) |
| CC1=NS(=O)(=O)c2cc(Cl)ccc2N1 | -20.8% (inactive) |
| Cc1coc2ccccc2c1=O | 7.63% (inactive) |
| Nc1ccn([C@@H]2O[C@H](CO)[C@@H](O)C2O)c(=O)n1 (stereo not given in full) | 5.26% (inactive) |
| CCCCCCCCCCOc1cc2c(=O)c(C(=O)OCC)c[nH]c2cc1OCC | 22.1% [at 5.95 µM] (inactive) |
| CCCn1cc[n+](C)c1C | 14.2% [at 81.1 µM] (inactive) |
| C[N+]1(CC2COC(c3ccccc3)(c3ccccc3)O2)CCCCC1 (stereo not given) | -11.9% [at 29.1 µM] (inactive) |
| C=COC(=O)C(C)(CC)CCC(C)C (stereo not given) | 2.5% (inactive) |

| SMILES | activity change, negative = cytotoxicity |
| --- | --- |
| CC[N+](CC)(CC(=O)Nc1c(C)cccc1C)Cc1ccccc1 (tested in a mixture with another compound) | 0.983% (inactive) |
| C=CCOCC(O)CO (stereo not given) | -0.551% (inactive) |
| CCCCCCCCCCCCSC | 3.36% (inactive) |
| CCN[C@H]1C[C@H](C)S(=O)(=O)c2sc(S(N)(=O)=O)cc21 | 10.8% (inactive) |
| COc1cc(C)nc(-n2nc(C)cc2OC)n1 | -1.12% (inactive) |
| CC/C=C\CCOC(C)OCC (stereo not given) | -2.89% (inactive) |
| O=C1c2ccccc2C(=O)c2cc(O)ccc21 | 5.6% (inactive) |
| CC(C)=CCC/C(C)=C/C#N | -0.141% [at 81.1 µM] (inactive) |
| O=C(CO)[C@@H](O)[C@H](O)[C@H](O)CO | 5.59% [at 81.1 µM] (inactive) |
| Nc1ccn([C@@H]2O[C@H](CO)[C@@H](O)[C@@H]2O)c(=O)n1 | 29.8% (inactive) |
| CCCCOCCOC(=O)CCCCCCCCC(=O)OCCOCCCC | -0.0888% (inactive) |
| C[C@@H]1C[C@H]2[C@@H]3C[C@H](F)C4=CC(=O)C(Cl)=C[C@]4(C)[C@@]3(F)[C@@H](O)C[C@]2(C)[C@@]1(O)C(=O)CO | 5.18% (inactive) |
| O=C(O)CNC(=O)c1ccc(CO)o1 | 3.9% (inactive) |
| CN(C)C(=O)Oc1ccc[n+](C)c1 | 2.07% (inactive) |
| O=C(O)c1cc(C(=O)O)cc(C(=O)O)c1 | 21% [at 81.1 µM] (inactive) |
| CC1(C)OC[C@@H](COC(=O)CCc2ccc(OC[C@@H](O)CNCCNC(=O)N3CCOCC3)cc2)O1 | 7.43% (inactive) |
| CN(C)CCCCCCN(C)C | -3.26% [at 81.1 µM] (inactive) |
| CCCCOC(=O)CCC(C)=O | 0.359% (inactive) |
| CCCO[Si](OCCC)(OCCC)OCCC | -1.92% (inactive) |
| CC(C)CC(C)(N)C#N (stereo not given) | -0.249% [at 81.1 µM] (inactive) |

— PubChem BioAssay (Tox21)
